Consider 38 molecules from PubChem BioAssay (NCI).

Assay [1] is described as follows: NCI Yeast Anticancer Drug Screen. Data for the rad50 strain (AID 155).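 Further: 0% = growth of vehicle-only cultures of the same strain.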 The following applies: S. cerevisiae rad50 strain growth inhibition; at 50.0 µM; active compounds read high. Put shortly: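 Inhibition values express reduced yeast growth in compound-treated cultures relative to vehicle-treated controls.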
Assay [2] in a line: NCI Yeast Anticancer Drug Screen. Data for the mec2-1 strain (AID 157). The conditions noted are these: S. cerevisiae mec2-1 strain, at 50.0 µM, active compounds read high. Put shortly: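 Yeast mec2-1 mutant treated with compound. Readout: growth inhibition vs vehicle controls.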
A short description of assay [3]: NCI Yeast Anticancer Drug Screen. Data for the sgs1 mgt1 strain (AID 161).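 Further: 0% = growth of cultures given vehicle only.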 The conditions noted are these: S. cerevisiae sgs1 mgt1 strain, at 50.0 µM, active compounds read high. Put shortly: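 Inhibition of yeast growth, normalised to vehicle-treated controls, is reported for a strain bearing genetic alterations in DNA damage repair.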
A short description of assay [4]: NCI Yeast Anticancer Drug Screen. Data for the cln2 rad14 strain (AID 165).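 Further: 0% = growth equal to vehicle treated cultures.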 The following applies: S. cerevisiae cln2 rad14 strain, at 50.0 µM, active compounds read high. Put shortly: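 cln2 rad14 yeast strain; compound exposure; growth inhibition read vs vehicle controls.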
Assay [5] is described as follows: NCI Yeast Anticancer Drug Screen. Data for the bub3 strain (AID 167). The following applies: S. cerevisiae bub3 mutant strain, at 50.0 µM, active compounds read high. Put shortly:
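Steps: expose the mutant yeast strain to compound; grow alongside vehicle-treated cultures; measure growth; express inhibition against the vehicle cultures.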

Assay [6] in a line: NCI Yeast Anticancer Drug Screen. Data for the mlh1 rad18 strain (AID 175). The conditions noted are these: S. cerevisiae mlh1 rad18 strain growth inhibition; at 50.0 µM; active compounds read high. Put shortly:
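Yeast w/ defined DNA-repair lesions; compound exposure; growth vs vehicle controls → % inhibition.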

About 79,000 compounds went through this panel and 15% of them were active in at least one assay; those are over-represented in the sample as a whole. A number with no mark means an inactive call. Active and inactive are the calls of the source. No stated cut-off is given here; in the data, active means growth inhibition above about 70%; inactive means the rest.

In the case of `CC(C)(C)SCCCCO`, the growth inhibition in assay [1] was -7.3%; in assay [2], 19.4%; in assay [3], -0.8%; in assay [4], 0.35%; in assay [5], -5.2%; in assay [6] it was -3.15%.

For the molecule `O=C(NC(c1ccccc1)C(Cl)(Cl)c1ccccc1)c1ccccc1` (stereo not drawn), the growth inhibition in assay [1] is 21.8%; in assay [2], -7.5%; in assay [3], 6.4%; in assay [4], -0.2%; in assay [5], 22.9%; in assay [6], 23.3%.

Consider `CC(C)C1CCC2(C)C(CCC3C4(C)CCCC32OC4)C1` (stereo not drawn), for which the growth inhibition is -20.5% in assay [1]; 1.35% in assay [2]; 0.75% in assay [3]; -25.1% in assay [4]; 48% in assay [5]; 11.4% in assay [6].

As for `NC(N)=NC(N)=Nc1ccc2ccccc2c1`, the growth inhibition is 58.4% in assay [1]; 12.3% in assay [2]; 17% in assay [3]; 20.3% in assay [4]; 8.6% in assay [5]; 22.6% in assay [6].

As to `O=C(O)CCc1ccc(O)c(O)c1`, the growth inhibition is 19.6% in assay [1]; 2.5% in assay [2]; 11.8% in assay [3]; 13.3% in assay [4]; 2.8% in assay [5]; -21.8% in assay [6].

Turning to `O=C(Nc1cccc(C(=O)Nc2ccc3cc(S(=O)(=O)O)cc(S(=O)(=O)O)c3c2)c1)Nc1cccc(C(=O)Nc2ccc3cc(S(=O)(=O)O)cc(S(=O)(=O)O)c3c2)c1`, the growth inhibition in assay [1] was 6.8%; in assay [2] it was 34.1%; in assay [3], 9.25%; in assay [4], -3%; in assay [5], 3.65%; in assay [6] it was 33%.

In the case of `COC(=O)C12c3ccccc3C(c3ccccc31)c1c(N=O)ccc(NO)c12`, the growth inhibition in assay [1] is 99.2% (active); in assay [2] it was 99.3% (active); in assay [3], 99.1% (active); in assay [4], 98.7% (active); in assay [5], 99% (active); in assay [6] it was 99% (active).

As to `FCCCCSc1ncnc2nc[nH]c12`, the growth inhibition is -25.3% in assay [1]; -15.2% in assay [2]; -24.7% in assay [3]; -33.4% in assay [4]; -11.5% in assay [5]; -17.2% in assay [6].

As for `CCCCCC(O)(CCCC)CCCC`, the growth inhibition in assay [1] was -0.45%; in assay [2] it was -5.6%; in assay [3] it was -14.3%; in assay [4], -12.6%; in assay [5], -0.55%; in assay [6], -1.15%.

Take `[O-][N+]1=CCCC1`: the growth inhibition was 4.4% in assay [1]; -13.9% in assay [2]; -0.65% in assay [3]; -5.5% in assay [4]; -0.2% in assay [5]; -16.4% in assay [6].

For the molecule `CCOC(=O)C(N=Nc1ccc(C)cc1Br)C(C)=O` (stereo not drawn), the growth inhibition in assay [1] is 16.2%; in assay [2], 13.9%; in assay [3], 24.9%; in assay [4] it was 15.6%; in assay [5] it was 22.4%; in assay [6] it was 24.1%.

With `Cc1ccc(CNC(=O)Nc2c(C)cccc2C)cc1C`, the growth inhibition is 8.8% in assay [1]; 2.55% in assay [2]; 9.75% in assay [3]; -6.3% in assay [4]; 14.4% in assay [5]; 3.45% in assay [6].

`Nc1ccc2ccccc2c1N=Nc1ccc(/C=C/c2ccc(N=Nc3c(N)ccc4ccccc34)cc2S(=O)(=O)O)c(S(=O)(=O)O)c1`: the growth inhibition in assay [1] is 23.4%; in assay [2] it was 18.2%; in assay [3], 62%; in assay [4], 7.1%; in assay [5], 31.9%; in assay [6] it was 53.4%.

`NC(=S)N/N=C/c1cc(=O)c2cc(Cl)ccc2o1`: the growth inhibition is -0.05% in assay [1]; 11.8% in assay [2]; 42.3% in assay [3]; 45.8% in assay [4]; 7.95% in assay [5]; 55% in assay [6].

For `COc1ccccc1NC(=S)N/N=C/c1ccccn1`, the growth inhibition in assay [1] was -16.6%; in assay [2] it was 15.9%; in assay [3], 24.4%; in assay [4] it was 8.95%; in assay [5], 17.7%; in assay [6], 14%.

For `CC(NC(=O)C(=O)c1ccccc1)c1ccccc1` (stereo not drawn), the growth inhibition was 10.4% in assay [1]; -2.95% in assay [2]; -13.6% in assay [3]; 20.1% in assay [4]; 27.4% in assay [5]; -12.2% in assay [6].

Regarding `C=Cc1ccccc1N=NC(C(=O)OC)=P(c1ccccc1)(c1ccccc1)c1ccccc1`, the growth inhibition in assay [1] was -24.2%; in assay [2], 20.9%; in assay [3], -1.2%; in assay [4] it was -6.75%; in assay [5], -4.05%; in assay [6], -10.9%.

Take `NNC(=S)N/N=C/C(Cl)=C(\Cl)C(=O)O`: the growth inhibition in assay [1] was -2.2%; in assay [2], -13.2%; in assay [3] it was 1.8%; in assay [4], -2%; in assay [5], 0.1%; in assay [6] it was -1.75%.

`CC1(O)CCC(O)CC1CC[N+](C)(C)[O-]` (stereo not drawn): the growth inhibition was 7.35% in assay [1]; 1.3% in assay [2]; 8.8% in assay [3]; 4.75% in assay [4]; 3.3% in assay [5]; 5.55% in assay [6].

In the case of `CC(C)(C)NC(=O)NC(C)(C)C`, the growth inhibition in assay [1] is -15.1%; in assay [2], -7.95%; in assay [3], 7.3%; in assay [4], 14.8%; in assay [5], 20.9%; in assay [6], 4.45%.

`CCOc1ccc(NC=O)cc1`: the growth inhibition in assay [1] was 0.75%; in assay [2], 8.45%; in assay [3] it was 5.2%; in assay [4], -3.55%; in assay [5] it was 18.5%; in assay [6] it was -11.3%.

For `CC(C)CC(=O)NC(Nc1ccc(S(=O)(=O)Nc2ncccn2)cc1)(C(F)(F)F)C(F)(F)F`, the growth inhibition in assay [1] is -2.9%; in assay [2] it was -9.95%; in assay [3] it was 14.3%; in assay [4] it was 20.6%; in assay [5], -5.8%; in assay [6], 6.8%.

On to `CCOC(=O)C1=C(Nc2ccc(Cl)cc2Cl)OC/C1=N\NS(=O)(=O)c1ccc(C)cc1`, for which the growth inhibition in assay [1] was -3.95%; in assay [2], 9.25%; in assay [3], 1.2%; in assay [4], -8.6%; in assay [5], -2.45%; in assay [6] it was 3.3%.

Take `O=C(/C=C/c1ccc(O)cc1)c1ccc2c(c1)OCO2`: the growth inhibition in assay [1] is 8.05%; in assay [2] it was 23.3%; in assay [3], 25.8%; in assay [4], -1.55%; in assay [5], 43%; in assay [6], 43.8%.

For `COc1ccc2cc1Oc1ccc(cc1)C[C@@H]1c3cc(c(OC)cc3CCN1C)Oc1c(OC)c(OC)cc3c1[C@@H](C2)N(C)CC3`, the growth inhibition in assay [1] is 33%; in assay [2], -20.8%; in assay [3], 18.6%; in assay [4], -2.7%; in assay [5], 21.9%; in assay [6], 31.2%.

For `CCC(=O)/C=C/c1ccc(Cl)cc1`, the growth inhibition in assay [1] was 10.7%; in assay [2], 8%; in assay [3], 7.75%; in assay [4], -25.6%; in assay [5] it was -14.7%; in assay [6] it was 11.3%.

For `CCOc1ccc2nc(/C=C/c3ccccc3)ccc2c1`, the growth inhibition in assay [1] is 13.9%; in assay [2] it was -3.65%; in assay [3], 13.8%; in assay [4], -3.75%; in assay [5] it was 9.85%; in assay [6], 14.8%.

Turning to `CC(C)=CC(=O)n1nc2c(c1CC(C)C)C(=O)C(Nc1ccccc1)=CC2=O`, the growth inhibition in assay [1] was 35.1%; in assay [2] it was 3.25%; in assay [3], 21%; in assay [4], 24.8%; in assay [5], 1.3%; in assay [6] it was 27.4%.

As to `O=C1C(Cl)C(c2ccccc2O)N1n1cnc2ccccc2c1=O` (stereo not drawn), the growth inhibition in assay [1] is -29.4%; in assay [2] it was 8.9%; in assay [3], -12.5%; in assay [4], -9.5%; in assay [5], -7.8%; in assay [6], -16.2%.

For the molecule `O=C(CCl)Nc1cc(Cl)c(Cl)cc1Cl`, the growth inhibition in assay [1] was 32.4%; in assay [2] it was 21.8%; in assay [3], 58.1%; in assay [4], 2.75%; in assay [5] it was 64.8%; in assay [6], 37%.

On to `Cc1c(C(=O)CC(=O)C(=O)Nc2c(C(C)C)cccc2C(C)C)[n+](=O)c2ccccc2n1[O-]`, for which the growth inhibition in assay [1] is 35.6%; in assay [2] it was 39.5%; in assay [3] it was 22.2%; in assay [4], 40.5%; in assay [5] it was 29.8%; in assay [6], 36%.

Turning to `O=C(/C=C/c1ccco1)N1CCN(Cc2ccccc2)CC1`, the growth inhibition is 3.7% in assay [1]; 8.15% in assay [2]; 23% in assay [3]; 32.2% in assay [4]; 53% in assay [5]; 14.4% in assay [6].

Consider `CC1CCC2(CC1)NN=c1s/c(=C\c3ccc(O)cc3)c(=O)n1N2` (stereo not drawn), for which the growth inhibition is -9.3% in assay [1]; -1.7% in assay [2]; -21.9% in assay [3]; 8.55% in assay [4]; -21.2% in assay [5]; -19.9% in assay [6].

Regarding `O=c1c2cc3c(cc2[nH]c2ncccc12)OCO3`, the growth inhibition in assay [1] was -12.8%; in assay [2] it was 0.65%; in assay [3] it was 2.85%; in assay [4], 13.8%; in assay [5], -2.55%; in assay [6], 26.3%.

Consider `Cc1nc2cc(N)c(Cl)cc2[nH]1`, for which the growth inhibition was -6.5% in assay [1]; 14.8% in assay [2]; 9.95% in assay [3]; -7.15% in assay [4]; 10.5% in assay [5]; -0.6% in assay [6].

Regarding `O=S(=O)(O)c1cc(S(=O)(=O)O)c2c(N=Nc3cccc4ccccc34)c(O)ccc2c1`, the growth inhibition was 0.8% in assay [1]; -9.25% in assay [2]; -35.5% in assay [3]; -18.1% in assay [4]; -35.9% in assay [5]; 1.55% in assay [6].

Turning to `O=C(Cl)C1CC=C2c3ccccc3CCC2C1C(=O)Cl` (stereo not drawn), the growth inhibition in assay [1] was 0.85%; in assay [2], 19.1%; in assay [3], 8.1%; in assay [4] it was -3.05%; in assay [5], 15.1%; in assay [6] it was -5.5%.

As for `S=C1NCCN1c1ccc(Cl)cc1`, the growth inhibition in assay [1] is -16.4%; in assay [2], -16.1%; in assay [3], -20.4%; in assay [4], -21.8%; in assay [5], -30.5%; in assay [6] it was 5.55%.
